Laboratory results reported in publication PMC10812921, “Transcriptional Coactivator BOB1 (OBF1, OCA-B) Modulates the Specificity of DNA Recognition by the POU-Domain Factors OCT1 and OCT2 in a Monomeric Configuration”.

Assays:
POU1 (OCT1 POU domain) = POU1 (OCT1 POU domain) (human, UniProt P14859 260-458); experiment: EMSA-SELEX-seq; no BOB1; 20 mM Tris-HCl pH 7.6, 140 mM NaCl, 10% glycerol, 0.5 mM EDTA, 0.05% Triton X-100, 0.1 mg/mL BSA, 0.1 mg/mL poly(dI-dC), 5 mM DTT, room temperature, 20 min; high values mean tight binding; settings: protein: recombinant; dsDNA, one strand shown
Outline: (§1)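 A double-stranded random 35-nt library (300 ng, PCR-amplified) was incubated with 30 ng tagged POU-domain protein, with or without 28 ng coactivator protein, in 20 μL Tris–HCl pH 7.6 binding buffer for 20 min at RT. The proteins had been expressed in E. coli BL21, purified under denaturing conditions and renatured. Complex bands from native 6% PAGE were eluted and PCR-amplified over four rounds, then sequenced on Illumina. For binding preference, the percentage of sequenced 8-mers matching a motif pattern was calculated.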

POU2 (OCT2 POU domain) = molecular target: T1, POU2 (OCT2 POU domain) (human, UniProt P09086 175-386); experiment: as above; settings: protein: recombinant; dsDNA, one strand shown
T1 sequence: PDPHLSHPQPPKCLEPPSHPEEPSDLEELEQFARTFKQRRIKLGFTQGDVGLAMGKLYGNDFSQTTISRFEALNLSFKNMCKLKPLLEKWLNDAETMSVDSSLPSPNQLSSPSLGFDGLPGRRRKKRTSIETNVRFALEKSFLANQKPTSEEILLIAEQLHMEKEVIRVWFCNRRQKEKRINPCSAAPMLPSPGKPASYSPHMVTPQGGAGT
Outline: as §1

[1] = molecular target: POU1 (OCT1 POU domain);BOB1 (OBF1, OCA-B) (human;human, UniProt P14859;Q16633 260-458;1-256, |); experiment: EMSA-SELEX-seq; with BOB1 (ternary complex band); 20 mM Tris-HCl pH 7.6, 140 mM NaCl, 10% glycerol, 0.5 mM EDTA, 0.05% Triton X-100, 0.1 mg/mL BSA, 0.1 mg/mL poly(dI-dC), 5 mM DTT, room temperature, 20 min; high values mean tight binding; settings: protein: recombinant;recombinant; copies: 1;1; dsDNA, one strand shown
Outline: as §1

[2] = molecular target: T2, POU2 (OCT2 POU domain);BOB1 (OBF1, OCA-B) (human;human, UniProt P09086;Q16633 175-386;1-256, |); experiment: as above; settings: protein: recombinant;recombinant; copies: 1;1; dsDNA, one strand shown
T2 sequence 1: T1 sequence
T2 sequence 2: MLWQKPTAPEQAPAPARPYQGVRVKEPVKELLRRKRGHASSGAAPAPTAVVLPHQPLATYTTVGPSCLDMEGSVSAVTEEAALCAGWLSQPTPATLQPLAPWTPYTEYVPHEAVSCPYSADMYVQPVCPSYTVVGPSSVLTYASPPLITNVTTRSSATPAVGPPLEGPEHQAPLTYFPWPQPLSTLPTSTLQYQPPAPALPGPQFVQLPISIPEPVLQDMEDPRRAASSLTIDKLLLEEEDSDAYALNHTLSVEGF
Outline: as §1

POU1 (OCT1 POU domain), sequence (P14859 260-458): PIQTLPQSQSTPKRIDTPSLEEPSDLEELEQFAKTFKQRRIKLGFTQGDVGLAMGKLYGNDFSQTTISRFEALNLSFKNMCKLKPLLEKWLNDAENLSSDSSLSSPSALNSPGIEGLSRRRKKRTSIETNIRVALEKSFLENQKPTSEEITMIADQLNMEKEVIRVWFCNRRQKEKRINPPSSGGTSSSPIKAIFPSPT

Sequence	binding signal (POU1 (OCT1 POU domain))	binding signal (POU2 (OCT2 POU domain))	binding signal [1]	binding signal [2]
ACTAAAAA	0.0439 % of ANNNNAAN 8-mers	0.0409 % of ANNNNAAN 8-mers	0.0468 % of ANNNNAAN 8-mers	0.0388 % of ANNNNAAN 8-mers
ACACAAAT	0.116 % of ANNNNAAN 8-mers	0.0857 % of ANNNNAAN 8-mers	0.175 % of ANNNNAAN 8-mers	0.0916 % of ANNNNAAN 8-mers
ACGCTAAA	0.0305 % of ANNNNAAN 8-mers	0.0391 % of ANNNNAAN 8-mers	0.0281 % of ANNNNAAN 8-mers	0.0322 % of ANNNNAAN 8-mers
ATCGGAAA	0.04 % of ANNNNAAN 8-mers	0.0409 % of ANNNNAAN 8-mers	0.0429 % of ANNNNAAN 8-mers	0.0528 % of ANNNNAAN 8-mers
AGAGAAAG	0.0442 % of ANNNNAAN 8-mers	0.0501 % of ANNNNAAN 8-mers	0.0375 % of ANNNNAAN 8-mers	0.038 % of ANNNNAAN 8-mers
AAACGAAC	0.0328 % of ANNNNAAN 8-mers	0.0293 % of ANNNNAAN 8-mers	0.0437 % of ANNNNAAN 8-mers	0.0355 % of ANNNNAAN 8-mers
AATTCAAA	0.373 % of ANNNNAAN 8-mers	0.292 % of ANNNNAAN 8-mers	0.438 % of ANNNNAAN 8-mers	0.4 % of ANNNNAAN 8-mers
ACCGTAAG	0.0191 % of ANNNNAAN 8-mers	0.0155 % of ANNNNAAN 8-mers	0.0195 % of ANNNNAAN 8-mers	0.0281 % of ANNNNAAN 8-mers
AACCCAAC	0.0103 % of ANNNNAAN 8-mers	0.0132 % of ANNNNAAN 8-mers	0.0113 % of ANNNNAAN 8-mers	0.0182 % of ANNNNAAN 8-mers
AGAGAAAA	0.0702 % of ANNNNAAN 8-mers	0.065 % of ANNNNAAN 8-mers	0.0574 % of ANNNNAAN 8-mers	0.0504 % of ANNNNAAN 8-mers
AAATAAAA	0.177 % of ANNNNAAN 8-mers	0.177 % of ANNNNAAN 8-mers	0.199 % of ANNNNAAN 8-mers	0.171 % of ANNNNAAN 8-mers
ATCTGAAT	0.201 % of ANNNNAAN 8-mers	0.232 % of ANNNNAAN 8-mers	0.102 % of ANNNNAAN 8-mers	0.126 % of ANNNNAAN 8-mers
ATGTAAAG	0.489 % of ANNNNAAN 8-mers	0.393 % of ANNNNAAN 8-mers	0.489 % of ANNNNAAN 8-mers	0.477 % of ANNNNAAN 8-mers
ATCTTAAT	0.126 % of ANNNNAAN 8-mers	0.176 % of ANNNNAAN 8-mers	0.103 % of ANNNNAAN 8-mers	0.135 % of ANNNNAAN 8-mers
AGTAGAAA	0.0511 % of ANNNNAAN 8-mers	0.0708 % of ANNNNAAN 8-mers	0.0464 % of ANNNNAAN 8-mers	0.052 % of ANNNNAAN 8-mers
AAAGCAAG	0.04 % of ANNNNAAN 8-mers	0.0368 % of ANNNNAAN 8-mers	0.0457 % of ANNNNAAN 8-mers	0.0421 % of ANNNNAAN 8-mers
ATGAAAAA	0.149 % of ANNNNAAN 8-mers	0.123 % of ANNNNAAN 8-mers	0.204 % of ANNNNAAN 8-mers	0.121 % of ANNNNAAN 8-mers
AAATTAAC	0.334 % of ANNNNAAN 8-mers	0.33 % of ANNNNAAN 8-mers	0.188 % of ANNNNAAN 8-mers	0.196 % of ANNNNAAN 8-mers
ATCGCAAG	0.0179 % of ANNNNAAN 8-mers	0.0219 % of ANNNNAAN 8-mers	0.023 % of ANNNNAAN 8-mers	0.0206 % of ANNNNAAN 8-mers
AGCCAAAT	0.0858 % of ANNNNAAN 8-mers	0.0702 % of ANNNNAAN 8-mers	0.167 % of ANNNNAAN 8-mers	0.0892 % of ANNNNAAN 8-mers
AAATAAAG	0.156 % of ANNNNAAN 8-mers	0.151 % of ANNNNAAN 8-mers	0.168 % of ANNNNAAN 8-mers	0.171 % of ANNNNAAN 8-mers
AGTTCAAG	0.0297 % of ANNNNAAN 8-mers	0.0276 % of ANNNNAAN 8-mers	0.0359 % of ANNNNAAN 8-mers	0.0314 % of ANNNNAAN 8-mers
ATGAGAAC	0.0404 % of ANNNNAAN 8-mers	0.0552 % of ANNNNAAN 8-mers	0.03 % of ANNNNAAN 8-mers	0.0388 % of ANNNNAAN 8-mers
AAGGCAAA	0.222 % of ANNNNAAN 8-mers	0.117 % of ANNNNAAN 8-mers	0.443 % of ANNNNAAN 8-mers	0.278 % of ANNNNAAN 8-mers
ATTACAAA	0.0919 % of ANNNNAAN 8-mers	0.0955 % of ANNNNAAN 8-mers	0.08 % of ANNNNAAN 8-mers	0.0685 % of ANNNNAAN 8-mers
AGAGGAAC	0.0229 % of ANNNNAAN 8-mers	0.0339 % of ANNNNAAN 8-mers	0.0234 % of ANNNNAAN 8-mers	0.0264 % of ANNNNAAN 8-mers
ACGCAAAC	0.0614 % of ANNNNAAN 8-mers	0.0437 % of ANNNNAAN 8-mers	0.103 % of ANNNNAAN 8-mers	0.0512 % of ANNNNAAN 8-mers
AGTGCAAG	0.0187 % of ANNNNAAN 8-mers	0.0311 % of ANNNNAAN 8-mers	0.0238 % of ANNNNAAN 8-mers	0.0264 % of ANNNNAAN 8-mers
ACCTAAAT	0.0393 % of ANNNNAAN 8-mers	0.0489 % of ANNNNAAN 8-mers	0.0386 % of ANNNNAAN 8-mers	0.0421 % of ANNNNAAN 8-mers
